# Assay outcomes (PubChem)
# ELG1 genotoxic: qHTS screen for small molecules that induce genotoxicity in human embryonic kidney (HEK293T) cells expressing luciferase-tagged ELG1. HEK293T ELG1-luciferase reporter, luminescence, 16 h. Potency, µM (top dose mostly 46 µM), for inactives: at the highest dose activity change, positive = activation, hits mostly activators. 1.3% of 330,000 active; further: % of control where 0% means no effect; nearly all actives have a fitted effect of over 60% in size
#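 HEK293T cells expressing luciferase-tagged ELG1 were treated with compound or DMSO for 16 hr at 37°C. Luciferase activity was then read after 30 min with ONE-Glo at room temperature; rising signal flags genetic stress.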
# KinaseGlo FLuc: Counterscreen for Luciferase (Kinase-Glo TM) Inhibition. 0.28% of 200,000 active. Potency, µM (top dose mostly 38.3 µM), inactives show at the top dose activity change, negative = inhibition, usual class: inhibitors. AID 1379, 2008. Kinase-Glo luciferase, ATP luminescence, 8 min. Luciferin 4-monooxygenase (Photuris pensylvanica), Q27757; further: on the % scale 0 is the no-effect control and ±100 the full control effect; nearly all actives have a fitted effect of over 60% in size
#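 Recombinant Kinase-Glo luciferase, 10 uM ATP (linear range), luciferin; imidazole pH 7.2 / KCl / MgCl2 / Tween / BSA buffer; 8 min RT; luminescence.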
# Rab9 prom act: qHTS Assay for Rab9 Promoter Activators; Huh7 Rab9 promoter-luciferase reporter, luminescence, 24 h; Potency, µM (series often up to 9.22 µM), for inactives: at the top dose activation, negative = inhibition, usual class: activators; 2.8% of 320,000 active; further: % of control where 0% means no effect; nearly all actives have a fitted effect of over 60% in size
#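 Measured in stably transfected Huh7 cells bearing a Rab9 promoter–luciferase construct: 24 h compound treatment at 37 °C, followed by luminescence detection.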
# SMN2 splice enh: qHTS Assay for Enhancers of SMN2 Splice Variant Expression. HEK293 SMN2-luciferase splicing reporter, luminescence, 30-36 h. Potency, µM (doses to about 46.1 µM), inactives show at the highest dose activity change, positive = activation, actives largely listed as activators. 2.8% of 210,000 active. AID 1458, 2008; further: % of control where 0% means no effect; nearly all actives have a fitted effect of over 55% in size
#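 qHTS luciferase splicing reporter: luminescence rises when SMN2 exon 7 is included in transfected HEK293 cells. Compound exposure lasted 30-36 h at 37C, with 4.5 mM final sodium butyrate as control, followed by a ONE-Glo read.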
# NPC1 prom act: qHTS Assay for NPC1 Promoter Activators; AID 485313, 2010; Huh7 NPC1 promoter luciferase reporter, 24 h; 2.4% of 320,000 active; Potency, µM (doses to about 9.22 µM), for inactives: top-dose activation, usual class: activators; further: % of control where 0% means no effect; nearly all actives have a fitted effect of over 60% in size
#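 Readout is luciferase luminescence, reflecting NPC1 promoter activation in stably transfected Huh7 cells after 24 h compound exposure at 37 °C in reduced-serum medium with 10% FBS.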
# FLuc modulator: qHTS profiling assay for firefly luciferase inhibitor/activator using purifed enzyme and Km concentrations of substrates (counterscreen for miR-21 project) | Luciferin 4-monooxygenase (Photinus pyralis), P08659 | AID 588342, 2011 | purified FLuc, Km substrates, luminescence inhibition | Potency, µM (top dose mostly 57.5 µM), for the others: at the top dose activity change, negative = inhibition, actives largely listed as inhibitors | 6.9% of 360,000 active;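 further: plate controls were vehicle for no effect and reference inhibitor for full effect; nearly all actives have a fitted effect of over 55% in size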
# Target sequence (P08659 whole entry, looked up): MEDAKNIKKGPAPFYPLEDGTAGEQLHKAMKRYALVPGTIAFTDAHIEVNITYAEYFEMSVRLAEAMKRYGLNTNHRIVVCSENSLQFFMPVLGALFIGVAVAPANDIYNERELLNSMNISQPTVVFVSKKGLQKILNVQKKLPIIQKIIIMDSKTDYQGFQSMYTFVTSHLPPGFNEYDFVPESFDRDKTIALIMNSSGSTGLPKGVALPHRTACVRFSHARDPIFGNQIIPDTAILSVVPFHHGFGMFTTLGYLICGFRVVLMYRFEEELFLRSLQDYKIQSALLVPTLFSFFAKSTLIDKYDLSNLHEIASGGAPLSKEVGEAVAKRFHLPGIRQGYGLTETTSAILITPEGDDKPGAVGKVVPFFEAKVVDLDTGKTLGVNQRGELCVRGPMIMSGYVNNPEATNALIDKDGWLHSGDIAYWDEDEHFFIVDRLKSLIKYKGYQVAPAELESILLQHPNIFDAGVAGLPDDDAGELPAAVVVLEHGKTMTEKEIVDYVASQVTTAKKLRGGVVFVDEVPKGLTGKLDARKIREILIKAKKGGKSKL
#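 Purified P. pyralis luciferase, 10 nM final, with Km-level 10 uM D-luciferin and 10 uM ATP in 50 mM Tris acetate pH 7.5, 10 mM Mg acetate, 0.01% Tween-20, 0.05% BSA; 6-point qHTS titration about 60 µM downward; luminescence read.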
# * = called active by the depositor; ? = inconclusive; . = no result shown; [ ] = dose if it differs, or a comment. Most compounds without a hit are left out; they make up all but 7.3% or so of the library. The call rests on the fitted dose curve; in most records, active means well fitted curve in the direction sought with a large enough effect; inconclusive means small, poorly fitted or top-dose-only effect, or another doubt; inactive means no such curve, though single readings can be large; an effect the other way counts as inactive or inconclusive. Potency means the concentration at half of the fitted maximal effect.
SMILES,ELG1 genotoxic,KinaseGlo FLuc,Rab9 prom act,SMN2 splice enh,NPC1 prom act,FLuc modulator
Cc1oc2ncn(CC(C)C)c(=O)c2c1C(=O)NCCCN1CCCCC1C (centres undefined),.,.,.,.,.,-1%
CCOc1ccc(C(=O)CSc2nnc3ccccn23)cc1,21µM*,3%,1.1µM*,-2%,2µM*,3µM*
CCn1c(C)nc2cc(C(=O)N=Nc3c(O)[nH]c4ccccc34)ccc21,?,-2%,?,56%,?,6µM*
Cc1cc(C)c(N=Cc2c(O)c3ccccc3oc2=O)c(C)c1,?,.,2%,.,17%,3.8µM*
COc1ccc(-c2cc3nc(C)c(CCC(=O)N4CCN(c5cccc(Cl)c5)CC4)c(C)n3n2)c(OC)c1,.,.,.,1%,.,-6%
Cc1ccc(N2CC(NC(=O)Cc3ccc(F)cc3)CC2=O)cc1C (centres undefined),.,.,.,.,.,1%
COc1ccc(C(=O)NCC(=O)OCCCOC(=O)CNC(=O)c2ccc(OC)c(OC)c2)cc1OC,5%,.,-1%,.,-2%,-1%
Cc1ccc(NC(=O)c2sc3ccccc3c2Cl)cc1,.,.,.,8.9µM*,.,1.2µM*
O=C(NCCC1=CCCCC1)c1ccc2c(c1)N(Cc1ccccc1)C(=O)c1ccccc1S2(=O)=O,.,.,.,12%,.,-6%
N#C/C(=C\c1ccc(N2CCOCC2)o1)C(=O)Nc1ccc(O)cc1,?,0%,25%,16µM*,22%,5.4µM*
CCOc1cc(C(=O)Nc2cc(C)ccn2)cc(OCC)c1OCC,-16%,-2%,1%,-6%,0%,4%
CCc1nnc(NC(=O)CSc2ccc(-c3nc4ccc(C)cc4[nH]3)cn2)s1,13µM*,.,3.2µM*,.,2.8µM*,1.7µM*
COC(=O)c1sccc1-c1ccc(C(=O)Nc2cccnc2)o1,16%,-13%,3.5µM*,18µM*,2.2µM*,8.5µM*
COc1ccc(NC(=O)CCn2c(-c3ccc(F)cc3)cc(C(C)=O)c2C)c(OC)c1,.,.,.,.,.,5%
CCOC(=O)c1[nH]c(C)c(C(=O)OC)c1C,15%,.,-1%,.,10%,?
NC(=O)C1=C[C@H](C2CCCCC2)C[C@H](OCc2ccc(CO)cc2)O1,2.9µM*,.,3.2µM*,.,2.5µM*,11µM*
CCOc1ccc2nc(N3C(=O)CNC3=S)sc2c1,21µM*,.,0.56µM*,.,0.71µM*,0.85µM*
C=C(C)C1CC=C(C)/C(=N/NC(=O)c2ccccc2[N+](=O)[O-])C1 (centres undefined),-7%,-2%,0%,-33%,-1%,?
CCOc1ccc(NC(=O)[C@@H](c2ccccc2)N2Cc3ccccc3C2=O)cc1,.,.,.,-3%,.,-5%
COc1cccc(NC(=O)CC(=O)c2ccccc2)c1,?,.,2.8µM*,.,3.5µM*,17µM*
COC(=O)c1sc(NC(=O)c2oc3ccccc3c2C)nc1C,2.3µM*,1%,?,7.1µM*,?,?
Cc1[nH]c2ccccc2c1C(=O)CSC(=S)N1CCOCC1,10%,.,?,.,21%,21µM*
Nc1ccc2c(c1)C(=O)N(c1cccc3ccccc13)C2=O,1%,.,12%,.,2%,-8%
COc1cccc(C(=O)/C=C/Nc2cc(C)ccc2O)c1,?,-3%,-12%,.,-5%,2.7µM*
NNC(=O)c1ccc(COc2ccc3c(c2)CCC3)o1,3%,0%,4µM*,16µM*,?,?
SMILES,ELG1 genotoxic,KinaseGlo FLuc,Rab9 prom act,SMN2 splice enh,NPC1 prom act,FLuc modulator
CS(=O)(=O)CC[C@@H](C(=O)NCCc1ccccc1)N1Cc2ccccc2C1=O,.,.,.,-3%,.,0%
Cn1c(O)c(N=NC(=O)CNC(=O)c2ccccc2)c2ccccc21,9%,.,0%,.,-4%,-2%
N#Cc1ccccc1CSc1ccc(-c2nc3ccccc3[nH]2)cn1,?,-24%,21%,-58%,21%,19µM*
Cc1cc2cc(CNC(=O)Nc3ccccc3)ccc2[nH]1,?,-2%,?,?,?,19µM*
CCOC(=O)c1c(NC(=O)c2ccc(S(=O)(=O)N(CC(C)C)CC(C)C)cc2)sc2c1CCN(CC)C2,.,.,.,.,.,4%
O=S(=O)(NCCc1csc2nc(-c3ccc(F)cc3)nn12)c1ccc(Oc2ccccc2)cc1,.,.,.,.,.,7%
O=C(/C=C/c1ccc2c(c1)OCO2)Nc1nncs1,?,.,2µM*,.,2.2µM*,2.1µM*
Cc1ccc(NC(=O)Cn2c(=O)n(CCC(=O)N3CCc4ccccc4C3)c(=O)c3ccccc32)cc1,.,.,.,2%,.,-14%
O=C(Nc1nnc(C2CCCO2)s1)c1ccc(Br)cc1 (centres undefined),?,6%,?,27%,3.5µM*,?
COc1ccc(C(=O)NCCc2ccccc2)cc1OC,17%,.,4µM*,.,?,?
COc1ccccc1Oc1ccc(N/C=C/C(=O)c2ccco2)cc1,?,?,1.4µM*,11µM*,3.2µM*,5.4µM*
CCOc1ccc(C(=O)Nc2cccc(C(=O)O)c2)cc1Cl,-10%,-6%,?,0.56µM*,?,0.24µM*
COc1ccc(OCCC(=O)N2CCCCC2)cc1,11%,0%,29%,18µM*,30%,?
CCOc1ccc(CCNC(=O)CCCn2c(=O)c3cccn3c3cccnc32)cc1,.,.,.,.,.,-2%
O=C(Oc1ccc(-c2ccccc2)cc1)N1CCCCC1,.,-1%,.,?,.,8.5µM*
Cc1cc(C)nc(SCC(=O)c2ccc(F)cc2)n1,8%,.,21%,.,9%,-13%
CC(C)c1ccc(OCC(=O)NC2=NCCS2)cc1,27%,-10%,16%,.,?,7.6µM*
CCCCOc1ccc(-c2nnc(N)s2)cc1,?,0%,?,20%,28%,7.6µM*
COCc1nnc(NC(=O)c2cc(OC)c(OC)c(OC)c2)s1,.,.,.,9%,.,0%
O=C(Nc1nc(-c2cccs2)cs1)c1ccc(Cl)s1,?,3%,23%,-94%,25%,13µM*
Nc1c(C(=O)c2ccc(Br)cc2)oc2ccccc12,8%,-2%,30%,?,28%,-4%
CN(C)c1cnn(-c2ccccc2)c(=O)c1Cl,16%,1%,13%,21%,13%,?
COc1ccc(C(=O)Nn2cnc3ccccc3c2=O)c(OC)c1,?,0%,2.5µM*,14µM*,2.2µM*,?
